In all, about 330,000 compounds went through this assay and about 10,000 (3%) were called active. The sample as a whole holds a higher share of actives than the screen did. A number with no mark means an inactive call.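 How the source made its calls: active means inhibition of at least 50% at 8 µM in the primary screen; inactive means the rest.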
biological target: Protein Mdm4 (Homo sapiens) + E3 ubiquitin-protein ligase Mdm2 (Homo sapiens) (UniProt O15151+Q00987); test: disruptors of Mdm2/MdmX RING complex – cell-based, luminescence, split luciferase, SaOS-2, uHTS, primary screen (AID 485346); conditions: SaOS-2 split-luciferase Mdm2/MdmX complementation, at 8 µM, stronger effect = higher value
Sequence (O15151 whole entry, looked up): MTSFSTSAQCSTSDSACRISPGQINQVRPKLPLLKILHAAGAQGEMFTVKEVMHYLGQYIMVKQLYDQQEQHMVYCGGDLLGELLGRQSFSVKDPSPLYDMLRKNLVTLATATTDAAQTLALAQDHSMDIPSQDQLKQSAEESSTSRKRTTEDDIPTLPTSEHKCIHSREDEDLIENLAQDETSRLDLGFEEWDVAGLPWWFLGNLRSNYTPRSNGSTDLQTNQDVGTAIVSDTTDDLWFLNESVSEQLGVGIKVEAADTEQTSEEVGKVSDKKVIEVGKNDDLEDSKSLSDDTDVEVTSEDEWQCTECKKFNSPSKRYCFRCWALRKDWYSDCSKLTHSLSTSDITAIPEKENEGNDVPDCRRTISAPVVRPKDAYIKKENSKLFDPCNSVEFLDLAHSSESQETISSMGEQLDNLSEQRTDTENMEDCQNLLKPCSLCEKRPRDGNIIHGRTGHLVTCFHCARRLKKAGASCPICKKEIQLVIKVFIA
Sequence (Q00987 whole entry, looked up): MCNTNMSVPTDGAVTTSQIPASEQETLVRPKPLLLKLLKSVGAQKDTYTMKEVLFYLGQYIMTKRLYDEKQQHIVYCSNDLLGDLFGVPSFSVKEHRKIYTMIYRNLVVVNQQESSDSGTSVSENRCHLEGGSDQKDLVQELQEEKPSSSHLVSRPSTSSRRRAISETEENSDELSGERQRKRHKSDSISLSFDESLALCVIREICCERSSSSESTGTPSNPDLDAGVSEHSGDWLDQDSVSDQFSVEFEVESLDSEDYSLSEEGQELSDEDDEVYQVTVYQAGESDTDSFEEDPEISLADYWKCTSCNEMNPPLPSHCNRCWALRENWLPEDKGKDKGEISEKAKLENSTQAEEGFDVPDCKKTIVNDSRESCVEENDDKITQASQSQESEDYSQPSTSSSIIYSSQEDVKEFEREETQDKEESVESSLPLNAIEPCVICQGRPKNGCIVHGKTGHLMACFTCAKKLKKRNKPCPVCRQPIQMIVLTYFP

SMILES	inhibition
COC(=O)[C@@H]1C(OC(=O)c2ccccc2)CC2CCC1N2C (stereo not given in full)	5.75%
COC(=O)N(c1ccc(OC)cc1)P1(=S)OCCC(C)O1 (stereo not given)	7.17%
O=C1NC(=O)C(C/C=C/c2ccccc2)C(=O)N1	-4.93%
CC(=O)N(C1=NCCCS1)c1ccccc1F	14.4%
CCOc1ccc(-c2cc(C)[n+](CCN(CC)CC)c(-c3ccc(OCC)cc3)c2)cc1	90.7% (active)
CCCCC(=O)N/N=C/c1c(O)n(CC)c(=S)n(CC)c1=O	10.6%
CC(Cc1ccccc1)NC=O (stereo not given)	12.4%
Cc1cccc2c(CCN)c[nH]c12	13.4%
CCNc1nc2[nH]c(=O)c3c(c2s1)OC(N)=C(C#N)C3c1cccs1 (stereo not given)	17.9%
O=C(c1cc2nc(-c3ccccc3)cc(-c3ccccc3)n2n1)N1CCC2(CC1)OCCO2	55.7% (active)
CC(Cc1ccccc1)NCCC(c1ccccc1)c1ccccc1 (stereo not given)	63% (active)
O=C(NC(c1ccc(Cl)cc1)P(=O)(Oc1ccccc1)Oc1ccccc1)OCc1ccccc1 (stereo not given)	18.9%
O=c1[nH]c(=O)n(-c2ccccc2)c(O)c1C=NC12CN3CN(CN(C3)C1)C2	-21.9%
COC(=O)C1=C(c2cccc(OCc3ccccc3)c2)C[C@@H]2CC[C@H]1N2C(=O)NNCc1ccccc1	29.6%
CN(C)c1nc(N(C)C)nc(N(C#N)CCCl)n1	28.9%
COC(=O)C1=C(c2ccc(-c3ccccc3)c(F)c2)C[C@@H]2CC[C@H]1N2C(=O)NCc1ccc(F)cc1	21.7%
CC[C@H]1CC2CN3CCc4c([nH]c5ccccc45)C(C(=O)OC)(C2)C13 (stereo not given in full)	33.7%
NCCc1ccc(S(=O)(=O)F)cc1	5.92%
CCCCCn1c(=O)c(C(=O)NCc2ccccc2)c(O)c2ccccc21	62.6% (active)
O=c1c2ccccc2nc(/C=C/c2ccco2)n1-c1ccccc1O	-1.65%
COc1ccc(CCn2c(O)c(C=NC3CC3)c(=O)[nH]c2=O)cc1OC	24.7%
C[C@]12CC[C@H](O)C[C@H]1CC[C@@H]1C2CC[C@]2(C)[C@@H](C3=CC(=O)OC3)[C@@H](O)C[C@]12O (stereo not given in full)	45.4%
CN(C)C(=O)Oc1cc(=O)n2c3c(cccc13)CCC2	19.2%

SMILES	inhibition
CC(=O)N1CN2CN(C(C)=O)CC(C(=O)c3ccc(Br)cc3)(C2)C1	26.2%
CC[N+]1(C)CCCC(OC(=O)C(O)(c2ccccc2)c2ccccc2)C1 (stereo not given)	12.9%
CNC(=O)O/N=C(\N)Cc1csc2ccc(Cl)cc12	97.6% (active)
COc1cc(-n2c(=S)[nH]c3ccc(C)cc3c2=O)c(Cl)cc1Cl	40.1%
O=C1C2(Cl)C3(Cl)C4(Cl)C(Cl)(Cl)C5(Cl)C3(Cl)C1(Cl)C5(Cl)C24Cl (stereo not given)	99.3% (active)
CCOP(=O)(OCC)C(NC(=O)c1ccc(C)cc1)C(Cl)(Cl)Cl (stereo not given)	-8.99%
O=C1NC(=O)N(Cc2ccco2)C(=O)/C1=C\c1ccc(-c2ccc(F)cc2)o1	-9.82%
CC(=NCc1ccc2c(c1)OCO2)c1c(O)[nH]c(=O)[nH]c1=O	-16%
c1ccc2sc(C3CCCNC3)nc2c1 (stereo not given)	-26.6%
CCCn1c(C(=O)c2ccccc2OC)nc2ccccc21	10.6%
OC1/C(=C/c2ccc(C(F)(F)F)cc2)N2CCC1CC2 (stereo not given)	17.5%
COC(=O)C1=C(c2ccc(F)cc2OCc2ccccc2)C[C@@H]2CC[C@H]1N2C(=O)NCc1ccc(OC)c(OC)c1	14.8%
Cc1cc(=O)oc2c(C)c(OCC(=O)N3CCN(Cc4ccc5c(c4)OCO5)CC3)ccc12	1.14%
CC1(C)Cc2c(C#N)c(N3CCNCC3)nc(-c3ccco3)c2CS1	62% (active)
COC1=CC=C2[C@H]3Cc4ccc(OC)c5c4[C@@]2(CCN3C)C1O5 (stereo not given in full)	11%
COc1ccc(CCn2c(O)c(C=NCCCn3ccnc3)c(=O)[nH]c2=O)cc1OC	-17.9%
Cc1cc2ccccn2c1C(C[N+](=O)[O-])c1c(F)cccc1Cl (stereo not given)	97.4% (active)
c1ccc(C2NCc3ccccc3-n3cccc32)cc1 (stereo not given)	19.8%
CN1CCC(N(C)Cc2cccnc2)CC1	-0.974%
CCCCCn1c(=O)c(C(=O)NCc2ccccn2)c(O)c2ccccc21	13.9%
COc1ccccc1N=C1SCCCN1C	-4.32%
O=C(O)COc1ccccc1/C=C1\C(=O)NC(=O)N(CCC2=CCCCC2)C1=O	2.61%
CCCCC(=O)N/N=C/c1c(O)n(CCC2=CCCCC2)c(=O)[nH]c1=O	50.4% (active)

SMILES	inhibition
CCOc1ccc(C2SCC(=O)Nc3c2c(C)nn3C2CCOC(C)(C)C2)cc1 (stereo not given)	3.37%
COC(=O)C1=C(c2ccc(F)cc2OCc2ccccc2)C[C@@H]2CC[C@H]1N2C(=O)NCc1ccc(C(C)(C)C)cc1	48.4%
O=C1NC(=O)C(CCc2ccccn2)(Cc2cccc(Cl)c2Cl)C(=O)N1c1ccc(Br)cc1 (stereo not given)	17.3%
CCCCn1c(=O)c(C(=O)Nc2ccccc2Cl)c(O)c2ccccc21	37.6%
Cc1nc2ccccc2c(=O)n1-c1ccc(Cl)cc1Cl	-13.3%
CCC(=O)c1ccc(OCC(=O)N2CCN(CC(=O)Nc3ccc(C)cc3)CC2)cc1	30%
COc1ccc2[nH]c3c(c2c1)CCN[C@H]3C	9.11%
Cc1cccc(-n2c(O)c(C=NC34CN5CN(CN(C5)C3)C4)c(=O)[nH]c2=O)c1	-8.36%
O=C1NC(=O)N(CCc2ccc(F)cc2)C(=O)/C1=C/C=C/c1ccccc1	99.4% (active)
COc1cccc(N2C(=O)NC(=O)/C(=C\c3ccc([N+](=O)[O-])s3)C2=O)c1	7.01%
c1cc2c(cc1C1OCC3C(c4ccc5c(c4)OCO5)OCC13)OCO2 (stereo not given)	1.17%
Cc1ccc(-c2cc(C(=O)N3CCC4(CC3)OCCO4)no2)cc1	-32.3%
CNCC(O)c1cc(F)c(OCc2ccccc2)c(OCc2ccccc2)c1F (stereo not given)	86.6% (active)
CC(=O)c1ccc(OC(NC(=O)Cc2ccccc2)C(Cl)(Cl)Cl)cc1 (stereo not given)	6.38%
O=C(O)c1ccccc1NC(=O)C1C2CCC(O2)C1C(=O)O (stereo not given)	40.4%
CC(C)n1c(=O)c(C=Nc2ccc(Br)cc2)c(O)n(Cc2ccco2)c1=O	-33.1%
CCOP(=O)(OCC)C(NC(=O)c1ccc(OC)cc1)C(Cl)(Cl)Cl (stereo not given)	16.4%
CCCCC(=O)N/N=C/c1c(O)n(-c2ccccc2)c(=O)[nH]c1=O	10.7%
O=C(c1cc(-c2ccncc2)nc2ccccc12)N1CCC2(CC1)OCCO2	-28.6%
CC(=O)NC(=O)NC(C)Cc1ccccc1 (stereo not given)	15.7%
COC(=O)C1=C(c2ccc(F)cc2OCc2ccccc2)C[C@@H]2CC[C@H]1N2C(=O)NCc1ccc2[nH]ccc2c1	52.5% (active)
COC(=O)C1=C(c2ccccc2OCc2ccccc2)C[C@@H]2CC[C@H]1N2C(=O)NCc1ccc(OC)cc1	12.6%
Cc1ccc(Cn2nnnc2CN2CCC(n3nnc4ccccc43)CC2)cc1	26.2%

SMILES	inhibition
CCCCCCCCCCCCn1ccc(=N)cc1	97.2% (active)
C/C(=N/O)c1ccc2ccc3ccccc3c2c1	-52.9%
CC12CN3CC(C)(CN(C1)C3c1cccs1)C2 (stereo not given)	-26.1%
Cc1ccc(C)c(NC2=NCCCS2)c1	11.6%
CN(C)CCN(CC1CCCN(Cc2ccccc2F)C1)C(=O)Cc1ccc(F)c(F)c1 (stereo not given)	15.4%
O=C(Nc1cccc2ccccc12)N1CCC2(CC1)OCCO2	-30%
CNC(=S)N/N=C1\C2CN3CCN(C2)CC1(c1ccccc1)C3	-27.4%
CC(=C1C(=O)c2ccccc2C1=O)N1CCN(CCN=Cc2c(O)n(C)c(=O)n(C)c2=O)CC1	-1.58%
c1ccc(CCNC2CCCCCC2)cc1	24.6%
CN1CCN(/N=C/c2c[nH]c3ccccc23)CC1	-22.1%
CCOP(=O)(OCC)C(O)c1ccc(OC)cc1OC (stereo not given)	19.2%
CC(C)c1c(CN(C)C(C)Cc2ccccc2)n(C)n(-c2ccccc2)c1=O (stereo not given)	-0.74%
N#CC1=C(N)Oc2c(c(=O)oc3ccccc23)C1c1ccccc1OC(=O)c1cccs1 (stereo not given)	62.3% (active)
Cc1cc(N2C(=O)C3CCCN3C2c2ccc(Cl)c(Cl)c2)no1 (stereo not given)	-4.12%
CC(C(=O)Nc1ccc(Cl)cc1Cl)N1CC=C(c2ccccc2)CC1 (stereo not given)	-0.882%
COC(=O)C1=C(c2ccc(F)cc2OCc2ccccc2)C[C@@H]2CC[C@H]1N2C(=O)NCc1ccc(Cl)cc1	55.7% (active)
CNC(=O)O/N=C(\N)Cc1csc2ccccc12	78.8% (active)
COc1ccc(C2N3CC(C)(C)CN23)cc1 (stereo not given)	4.71%
O=Cc1cn(Cc2ccc(F)cc2Cl)c2ccccc12	50.9% (active)
Cn1c(C(=O)N2CCC(C(=O)N3CCC4(CC3)OCCO4)CC2)cc2sccc21	-1.94%
O=c1c2ccccc2nc(/C=C/c2ccc(F)cc2)n1-c1ccccc1O	60.9% (active)

Source: PubChem BioAssay AID485346 (Sanford-Burnham Center for Chemical Genomics, 2010)
